# Data published in paper PMC5540273 (PLoS ONE, 2017).
# How the values were obtained:
# Conditions in all cases: concentration: 1 μM,replicates: in singlicate; n = 1
# CDC2L2 = test system: CDC2L2
# CDC2L5 = test system: T1, CDC2L5
# T1 construct: gene CDK13
# CDK11 = test system: T2, CDK11
# T2 construct: gene CDK19
# CDK2 = test system: CDK2
# CDK3 = test system: CDK3
# CDK4-cyclinD1 = test system: CDK4-cyclinD1
# CDK4-cyclinD3 = test system: CDK4-cyclinD3
# CDK4 = test system: CDK4
# CDK5 = test system: CDK5
# CDK7 = test system: CDK7
# CDK8 = test system: CDK8
# CDK9 = test system: CDK9
# CDKL1 = test system: CDKL1
# CDKL2 = test system: CDKL2
# CDKL3 = test system: CDKL3
# CDKL5 = test system: CDKL5
# CHEK1 = test system: CHEK1
# CHEK2 = test system: CHEK2
# CIT = test system: CIT
# CLK1 = test system: CLK1
# 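Further: KINOMEscan kinase panel screen.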
SMILES,%Inh (CDC2L2) [%],%Inh (CDC2L5) [%],%Inh (CDK11) [%],%Inh (CDK2) [%],%Inh (CDK3) [%],%Inh (CDK4-cyclinD1) [%],%Inh (CDK4-cyclinD3) [%],%Inh (CDK4) [%],%Inh (CDK5) [%],%Inh (CDK7) [%],%Inh (CDK8) [%],%Inh (CDK9) [%],%Inh (CDKL1) [%],%Inh (CDKL2) [%],%Inh (CDKL3) [%],%Inh (CDKL5) [%],%Inh (CHEK1) [%],%Inh (CHEK2) [%],%Inh (CIT) [%],%Inh (CLK1) [%]
O=C(NCC1CC1)c1ccc(-c2cc(C(=O)NC3CC3)ccc2F)cc1 [GW810445],0,7,32,0,7,0,0,1,0,0,62,0,0,0,28,0,0,0,25,0
C[C@@H]1CNc2c(sc3ccc4nc(-c5ccncc5)ccc4c23)C(=O)N1,2,0,25,0,0,0,2,0,11,77,7,44,11,0,5,0,0,18,22,92.9
O=C(Nc1ccc(Oc2ccc3nc(NC(=O)C4CC4)cn3n2)c(F)c1)c1cccn(-c2ccccc2)c1=O,6,0,28,0,39,0,0,0,0,0,63,6,45,74,25,0,0,0,30,1
CCN1CCN(CCCC(=O)Nc2n[nH]c3nc(-c4ccc(O)cc4)c(Br)cc23)CC1 [SB-731579],4,0,0,1,30,99.5,95.1,22,0,94.7,14,0,23,73,2,86,0,15,63,47
Cc1nnc(-c2ccc3occ(-c4ccc(S(C)=O)cc4)c3n2)o1 (centres unmarked),0,0,0,6,0,0,0,0,0,0,0,0,24,0,0,0,0,1,0,0
CS(=O)(=O)c1cccc(CNc2nc(Nc3ccc4c(c3)[C@@H]3C[C@@H]4CNC3=O)ncc2C(F)(F)F)c1,0,2,0,46,33,97.1,96.4,60,82,94,0,27,71,80,2,0,0,17,51,81
CS(=O)(=O)Nc1ccc(-c2ccnc3[nH]ccc23)cc1 [GSK993273],0,0,45,0,15,0,0,0,0,37,18,0,0,19,0,0,0,0,57,96.7
N#Cc1cccc(C(=O)NC2CCN(c3ccnc(Nc4ccc(F)cc4)n3)C2)c1 (centres unmarked) [GSK1379708],0,0,4,0,0,0,0,10,0,0,19,0,8,17,0,6,0,0,11,14
COc1cccc(CNC(=O)NC2CCN(c3ccnc(Nc4cc(OC)c(OC)c(OC)c4)n3)C2)c1 (centres unmarked) [GSK1379765],25,0,22,0,8,4,0,14,0,0,29,0,13,22,0,0,0,14,28,21
CC(C(=O)NC1CCN(c2ccnc(Nc3ccc(F)cc3)n2)C1)c1ccc(Cl)cc1 (centres unmarked) [GSK1379713],0,0,6,0,23,0,0,0,0,0,23,0,0,1,0,0,15,0,28,15
